# In the library only some 8% were active in any assay of this set; here they are far more common.
# Marburg entry inh: qHTS for inhibitors of binding or entry into cells for Marburg Virus; AID 540276, 2011; Potency, µM (titrated, usually from 37.8 µM), most hits filed as inhibitors; Marburg virus pseudotyped entry inhibition, cell reporter; 1.8% of 300,000 active; calls by dose curve; tested in HEK293 cells
# HCV inh: qHTS Assay for Inhibitors of Hepatitis C Virus (HCV); Potency, µM (highest dose often 41.8 µM), most hits filed as inhibitors; 3.4% of 340,000 active; Huh7.5.1 HCVcc-Cre infection, luciferase reporter, 44 h; active = well fitted inhibition curve with a large enough effect; inconclusive = small, poorly fitted or top-dose-only effect, or another doubt; inactive = no such curve, though single readings can be large or run the other way
#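 1,000 cells/well; 4 h culture; + compound; + HCVcc-Cre (~0.5 moi); 44 h; luciferase substrate, RT 15 min; read 15 sec.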
# SARS PLpro yeast: qHTS of Yeast-based Assay for SARS-CoV PLP; S. cerevisiae expressing SARS-CoV PLpro, growth rescue; Potency, µM (highest dose often 32.9 µM), most hits filed as activators; 0.19% of 330,000 active; AID 485353, 2010; calls by dose curve; note: nearly all actives have a fitted effect of over 55% in size
# Lassa entry inh: qHTS for Inhibitors of binding or entry into cells for Lassa Virus. Potency, µM (top dose mostly 37.9 µM), most hits filed as inhibitors. 1.2% of 300,000 active. Lassa virus pseudotype entry inhibition, cell reporter; calls by dose curve; tested in HEK293 cells; note: nearly all actives have a fitted effect of over 50% in size
# FMDV antiviral: High Throughput Screening for Foot and Mouth Disease Virus Antivirals | FMDV antiviral cell-based qHTS | Potency, µM (top dose mostly 57.9 µM), actives largely listed as inhibitors | 1.2% of 410,000 active | AID 1159524, 2015; calls by dose curve; tested in HEK293T cells; note: read-out not given here; nearly all actives have a fitted effect of over 45% in size
# HCMV inh: qHTS Assay for inhibitors of the human cytomegalovirus (HCMV); HFF cells, HCMV-luciferase reporter, 72 h; active compounds read low; activity change, negative = inhibition, % at 57.5 µM; 4.5% of 410,000 active; in the data active = activity change below about -60%; inconclusive = no clear call, values can overlap the other calls; inactive = above about -39%
#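 Two-dose cell screen: HFF monolayers treated with compounds and infected with luciferase-expressing HCMV at 1 PFU/cell, 72 h at 37C, then lysed for luciferase measurement.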
# Numbers stand for hits; - = inactive; ? = inconclusive; . = no result shown; ! = not active in a repeat; [ ] = another dose, or the depositor's remark.
SMILES,Marburg entry inh,HCV inh,SARS PLpro yeast,Lassa entry inh,FMDV antiviral,HCMV inh
CCCCCCNC(=O)c1cn(CC)c2cc(N3CCN(C)CC3)c(F)cc2c1=O,.,10µM,-,.,-,-
O=c1c2cn[nH]c2nc(SCc2ccc3c(c2)OCCO3)n1-c1ccccc1,?,?,-,?,25µM,-
N#Cc1cc(Oc2ccccc2)c(-n2nnc3ccccc32)cc1C#N,-,-,-,-,-,-
CC(=O)/C(C#N)=C1\NC(=O)C(Cc2ccc(F)cc2)S1 (stereo unspecified),?,-,-,?,-,-83
CCCCNc1ccc(S(=O)(=O)c2cccc([N+](=O)[O-])c2)cc1[N+](=O)[O-],-,-,-,-,-,-
CC(Sc1nnnn1-c1ccccc1)C(=O)NC1CCCC1 (stereo unspecified),-,-,-,-,-,-
C[C@H](CO)N1C[C@H](C)[C@@H](CN(C)S(=O)(=O)c2ccc(F)cc2)Oc2ccc(NC(=O)C3CC3)cc2C1=O,.,-,-,.,-,-
CCOc1ccccc1NC(=O)c1cc(S(=O)(=O)NCc2ccco2)ccc1F,.,-,-,.,-,-
C=CCC[C@H](Cc1ccc(F)cc1)C(=O)OC[C@H](Cc1c[nH]c2ccccc12)NC(=O)[C@@H](CC=C)CC(=O)N[C@@H](CO)Cc1ccccc1,.,?,-,.,-,-86
CC(=O)NC(=S)Nc1ccc2oc(=O)ccc2c1,-,-,-,-,-,-
O=C(Cc1ccc(-c2ccccc2)cc1)NCc1ccccc1,-,-,-,?,-,-83
Cn1c(=O)c2c(nc(N3CCCCCC3)n2Cc2cccc3ccccc23)n(C)c1=O,?,?,-,-,28µM,?
O=C(NN(c1ccccc1)c1ccccc1)c1ccc([N+](=O)[O-])o1,?,?,-,-,-,-92.9
COCCn1c(-c2ccc(OC(F)(F)C(F)C(F)(F)F)cc2)nc2c1c(=O)[nH]c(=O)n2CC(C)C (stereo unspecified),-,-,-,2.82µM,?,-
COc1ccc2c(c1)c(C(C)=O)c(C)n2-c1ccc(C(C)=O)cc1,-,-,-,-,-,-74
COC(=O)c1cc(CNC(=O)c2ccc(N(C)C)cc2)cc(NC(=O)c2ccccc2Cl)c1,.,.,.,.,-,.
O=C(c1cccs1)N1CCCc2cc(NS(=O)(=O)c3ccc(Cl)cc3)ccc21,.,.,.,?,-,-
CC(C)(C)NC(=O)COC(=O)CCC(=O)c1cccs1,-,-,-,-,-,-
c1ccc(-c2ccccc2OCCCCN2CCCCC2)cc1,7.08µM,?,-,?,-,?
COc1ccc(CC(=O)NNS(=O)(=O)c2ccccc2)cc1OC,-,-,-,-,-,?
CC(CO)Nc1nc(SCc2ccccc2)nc2sc3c(c12)CCC3 (stereo unspecified),-,13µM,-,-,-,?
C[n+]1nc(Nc2cccc3ccccc23)sc1-c1ccc(C(=O)O)cc1,.,.,-,.,.,.
CCOC(=O)c1sc2ncnc(NCC(c3cccs3)N(C)C)c2c1C (stereo unspecified),?,10µM,-,-,-,-
CC(C)(C)OC(=O)N1Cc2ccccc2C[C@H]1C(=O)NCC(=O)Nc1ccc2c(c1)OCCO2,.,-,-,.,?,-68.4
N#CCCn1c(=O)c(-c2ccc(F)cc2)nc2cnc(Oc3cccc(Cl)c3)nc21,.,.,.,.,-,.
SMILES,Marburg entry inh,HCV inh,SARS PLpro yeast,Lassa entry inh,FMDV antiviral,HCMV inh
Cc1cccc(C)c1NC(=O)c1c(O)c2ccccc2[nH]c1=O,.,?,-,.,-,-
CCCCCCC[n+]1ccc(-c2cc[n+](CCCCCCC)cc2)cc1,?,?,-,-,-,-101
CCOc1ccc(S(=O)(=O)/N=C(/Nc2ccc(OC)cc2)c2ccccc2)cc1,-,-,-,?,-,-
Cc1ccc(S(=O)(=O)Nc2ccc3c(c2)C(=O)N([C@H](C)CO)C[C@H](C)[C@@H](CN(C)C(=O)NC2CCCCC2)OCCCC[C@@H](C)O3)cc1,.,.,.,.,-,-63
CCOC(=O)NN=C1C[C@@H](O)[C@@H](O)[C@@H]2[C@H]3C(=O)N(Cc4ccc5c(c4)OCO5)C(=O)[C@@H]3CC[C@@H]12,-,.,.,.,.,.
CCN1C(=O)/C(=C/c2ccc(N(CC)CC)cc2OC)C(=O)NC1=S,.,-,-,.,35.5µM,-
N#Cc1cc(Oc2ccc3ccccc3c2)c(-n2nnc3ccccc32)cc1C#N,?,-,-,-,-,-65.2
CN(C)CCCNC(=O)c1ccc(-c2nc(-c3ccc(Cl)cc3)cs2)cc1,?,10µM,-,?,-,-
O=C(O)C1C(c2ccccc2)C(C(=O)OCCCO)C1c1ccccc1 (stereo unspecified),-,-,-,-,-,-
O=C(c1c[nH]c(C(=O)N2CCN(c3ccccc3F)CC2)c1)c1cccc(Cl)c1Cl,?,25.1µM,-,?,-,-
Cc1c(C(=O)Nc2ccc(F)c(F)c2)oc2ccc(S(=O)(=O)N3CCC4(CC3)OCCO4)cc12,.,.,.,-,-,-
Cc1ccc(-c2nnc(Nc3cccc(Br)c3)c3ccccc23)cc1S(=O)(=O)N1CCN(C)CC1,.,.,.,?,-,?
C=C1C(=O)OC2C1CCC(C)=C1C(=O)C3OC3(C)C12 (stereo unspecified),.,10µM,.,.,28µM,-78
COc1ccc(NC(=O)CC2SC(=O)NC2=O)cc1 (stereo unspecified),-,-,-,-,-,-67
COc1cccc2sc(N(CCN(C)C)C(=O)/C=C/c3cccs3)nc12,.,?,-,.,-,-
CCCNC(=O)c1ccc(-n2c(-c3ccccc3)cc3c2CCCCC3)cc1,.,.,.,-,-,-87
CCc1nn2c(=O)cc(COC(=O)c3cccc(NC(=O)c4ccccc4C)c3)nc2s1,.,.,.,?,-,-
CN(NS(=O)(=O)c1ccc(Br)cc1)c1nc(C(F)(F)F)nc2ccccc12,?,-,-,?,-,-64.4
c1ccc2c(c1)[nH]c1ccccc12,.,-,.,.,-,.
Cc1cc2nc(CN(Cc3ccccc3)Cc3nc4cc(C)c(C)cc4[nH]3)[nH]c2cc1C,.,.,.,.,.,-
COc1cc(NS(=O)(=O)c2ccc(-c3cc(C)no3)cc2)cc(OC)c1,.,.,.,-,-,-85
Cc1ccc(NC(=S)N(Cc2cccs2)Cc2cc3cc(C)ccc3[nH]c2=O)cc1,4.47µM,-,-,7.08µM,-,-
Cc1ccc(C2C(C#N)=C(N)OC3=C2C(=O)CC(C)(C)C3)s1 (stereo unspecified),.,-,-,.,-,-
COc1cc(CNC2CCCC2)cc(Cl)c1OCc1ccccc1Cl,10µM,?,-,?,?,?
Cc1ccc(-n2c(=O)c3ccc(C(=O)NCc4ccco4)cc3n(CC(=O)Nc3ccccc3C(F)(F)F)c2=O)cc1,-,.,.,-,-,-
C=C(C)COc1ccc(-c2n[nH]c(C)c2-c2ccc(Br)cc2)c(O)c1,?,?,-,0.37µM,.,-77
